An excerpt weighted towards active compounds, which were near 2.4% of everything screened.
SENP8 block-1 – inhibitors of human SENP8 protease; purified SENP8, Z-RLRGG-aminoluciferin cleavage, luminescence; inhibition, % at 10 µM; 1.2% of 330,000 active; AID 2540; in the data active = inhibition above about 50%
Target sequence (Q96LD8 whole entry, looked up): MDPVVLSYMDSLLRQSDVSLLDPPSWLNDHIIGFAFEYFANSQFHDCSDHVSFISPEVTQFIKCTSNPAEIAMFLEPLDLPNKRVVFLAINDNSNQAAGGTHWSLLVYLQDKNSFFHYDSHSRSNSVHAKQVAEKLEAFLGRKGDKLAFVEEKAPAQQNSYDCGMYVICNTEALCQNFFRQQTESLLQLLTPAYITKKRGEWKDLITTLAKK
SENP7 inh – blocks the human protease SENP7; Q9BQF6; recombinant SENP7, Z-RLRGG-aminoluciferin luminescence, 40 min; inhibition, % at 5 µM; 1.5% of 330,000 active;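 active = inhibition above about 50% at the single test dose, limit read from the data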
Platelet DG rel – platelet dense granule release activity; human platelet-rich plasma, SFLLRN dense granule ATP release, luminescence; inhibition, %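 (compounds screened at 7.5 µM in platelet-rich plasma)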; 0.22% of 300,000 active;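 active = mean replicate score, as percent of positive control, at or above 50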
SENP8 block-2 – SENP8 (human) protease inhibition; 0.64% of 360,000 active; inhibition, % at 20 µM; recombinant SENP8, Nedd8 substrate fluorescence; Q96LD8; in the data active = inhibition mostly above about 40%, no sharp cut-off; inactive = mostly below about 27%
SENP6 inh – inhibitors of human SENP6 protease | inhibition, % at 10 µM | 1.8% of 330,000 active | Q9GZR1 | Recombinant SENP6 catalytic domain, aminoluciferin luminescence;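 active = inhibition above about 50% at the single tested dose, limit read from the data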
SENP8 conf – confirmation of human SENP8 protease inhibitors. shares compounds with SENP7 inh. AID 488912. 40% of 6,200 active. Recombinant SENP8, Z-RLRGG-aminoluciferin luminescence, 60 min. inhibition, % at 12.5 µM;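 active = mean inhibition across replicates above about 50%, limit read from the data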
SENP6 confirm – confirmation of human SENP6 protease inhibitors; shares compounds with SENP7 inh; recombinant SENP6, Z-RLRGG-aminoluciferin luminescence; inhibition, % at 12.5 µM; 58% of 6,200 active; AID 488915
SENP7 conf – confirmation of human SENP7 protease inhibitors; recombinant SENP7, Z-RLRGG-aminoluciferin luminescence, 40 min; shares compounds with SENP7 inh; 69% of 6,200 active; inhibition, % at 12.5 µM
Casp3 select – selectivity test for SENP inhibitors: human caspase-3 inhibition. AID 488918. 60% of 6,200 active. shares compounds with SENP7 inh. purified caspase-3, Z-DEVD-aminoluciferin luminescence, 60 min. inhibition, % at 12.5 µM;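 active = mean inhibition above about 50%, limit read from the data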
Target sequence (P42574 28-227 limits assumed): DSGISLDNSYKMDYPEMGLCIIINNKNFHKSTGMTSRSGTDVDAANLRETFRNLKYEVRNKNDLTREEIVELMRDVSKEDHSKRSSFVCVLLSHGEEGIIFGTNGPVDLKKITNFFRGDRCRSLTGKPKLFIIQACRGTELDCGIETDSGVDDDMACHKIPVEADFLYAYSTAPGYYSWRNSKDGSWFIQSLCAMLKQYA
SENP luc ctr – interferes with luciferase luminescence in SENP counter-screen; shares compounds with SENP7 inh; Pre-incubated SENP8/Z-RLRGG-aminoluciferin, luciferase luminescence interference; inhibition, % at 12.5 µM; 39% of 6,200 active; AID 488919;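 active = mean inhibition above about 50% when retested at one dose, limit read from the data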
Numbers stand for hits; 0 = inactive; ? = inconclusive; - = not tested or not shown.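 Rule for the calls, unless noted: active = mean inhibition above about 50% in the one-dose retest (limit read from the data); inactive = the rest.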

SMILES	SENP8 block-1	SENP7 inh	Platelet DG rel	SENP8 block-2	SENP6 inh	SENP8 conf	SENP6 confirm	SENP7 conf	Casp3 select	SENP luc ctr
Cc1ccc(-c2nc(N/N=C/c3cccnc3)c3ccccc3n2)cc1	87	90	64	0	88	0	77	76	84	0
COc1ccc(NC(=O)c2nc3ccccc3s2)cc1	95	97	0	0	95	0	98	102	94	75
O=C(/C=C/c1ccc2c(c1)OCO2)c1ccc[nH]1	59	78	0	0	77	73	64	91	0	69
O=C(CSCc1ccc(F)cc1)Nc1ccccc1	0	65	0	0	0	0	0	0	0	0
CN1CCN(/N=C/c2ccc(-c3ccccc3)cc2)CC1	79	83	0	0	0	82	86	98	90	50
COC(=O)CCC(=O)N1CN2CN(C(=O)CCC(=O)OC)CC([N+](=O)[O-])(C2)C1	0	0	0	0	95	0	0	0	0	0
Cc1cc(C)nc(NC(=O)c2cccs2)n1	0	0	0	0	0	-	-	-	-	-
C=C[C@@]1(C)CC(=O)[C@]2(O)[C@@]3(C)[C@@H](O)CCC(C)(C)[C@@H]3[C@H](OC(C)=O)[C@H](O)[C@@]2(C)O1	0	0	?	0	0	-	-	-	-	-
O=C(N/N=C/c1ccc(O)c([N+](=O)[O-])c1)c1ccncc1	0	0	0	0	57	0	0	66	79	0
CCC(=O)Nc1cc2nn(-c3ccc(C)cc3)nc2cc1C	0	51	0	0	0	0	0	0	0	0
CCOC(=O)C1=C(C)N[C@@]2(O)c3ccccc3C(=O)[C@@]12O	0	0	0	0	0	-	-	-	-	-
CC(C)(C)[C@@H]1COC(=O)[C@H](Cc2ccc(F)cc2)C/C=C\C[C@H](CC(=O)N(CCO)Cc2ccccc2)C(=O)N1	0	0	-	0	0	-	-	-	-	-
CCCNC(=O)C1(C)CCCN(C(=O)Cc2cccc(OC)c2)C1 (configuration not stated)	-	-	-	0	-	-	-	-	-	-
Cc1cc(NC(=O)c2ccco2)sc1C	68	76	-	0	83	0	60	86	81	67
Cc1cc(-c2csc(Nc3ccccn3)n2)ccc1F	59	67	0	0	75	0	76	92	0	0
COC(=O)c1ccc(OC(=O)C23CCC(C)(C(=O)O2)C3(C)C)cc1 (configuration not stated)	0	0	0	0	0	-	-	-	-	-
Cc1ccc(Nc2cc(Cl)nc(N)n2)c([N+](=O)[O-])c1	-	-	-	0	-	-	-	-	-	-
CCc1c(C)[nH]n(-c2nc(-c3ccccc3)cs2)c1=O	0	0	0	0	0	-	-	-	-	-
CS(=O)(=O)N1CCc2cc(C(=O)Nc3ccc(COCC(F)(F)F)cc3)ccc21	0	0	0	0	0	-	-	-	-	-
COc1ccc(NC(=O)c2cc3ccc4c5ccccc5[nH]c4c3cc2O)cc1	0	0	0	0	0	-	-	-	-	-
c1cncc(Nc2nc(-c3cccnc3)cs2)c1	0	0	0	0	0	-	-	-	-	-
CC(CCc1ccccc1)NC(=O)COC(=O)c1ccc(NC(N)=O)cc1 (configuration not stated)	0	0	0	0	0	-	-	-	-	-
O=c1cc(-c2ccc(O)cc2)oc2ccc(O)cc12	0	0	0	0	51	0	0	61	0	0
O=C(Nc1nc2ccc(Br)cc2s1)c1ccco1	58	63	0	0	75	0	64	90	69	0
COc1ccc(C2Nc3cccc4cccc(c34)N2)cc1	0	0	0	0	64	0	0	0	0	0
Cc1ccc(-n2[nH]c(C)c(C=Nc3ccc(C)cn3)c2=O)cc1	0	0	0	0	0	-	-	-	-	-
COc1ccc2nc(NC(=O)c3ccco3)sc2c1	87	93	-	0	88	93	93	101	94	79
Cc1ccc(SCC(=O)Nc2cc([N+](=O)[O-])ccc2O)cc1	79	0	0	0	0	0	0	57	0	0
